An excerpt weighted towards active compounds, which were near 7.3% of everything screened.
HCMV inh = qHTS Assay for inhibitors of the human cytomegalovirus (HCMV); HFF cells, HCMV-luciferase reporter, 72 h; hits give low values; activity change, negative = inhibition, % at 57.5 µM; 410,000 tested, 4.5% active; in the data active = activity change below about -60%; inconclusive = no clear call, values can overlap the other calls; inactive = above about -39%
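Cell-based, HFFs, 1000 cells/well, 16 h 37C; cpds in DMSO + HCMV-luc, MOI 1 PFU/cell; 72 h 37C; OneGlo luminescence after 5 min RT; norm. to buffer vs Salinomycin 10uM.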
AmpC detergent = qHTS Inhibitors of AmpC Beta-Lactamase (assay with detergent); AmpC hydrolysis of nitrocefin, absorbance 480 nm, 0.01% Triton; Potency, µM (top dose mostly 114 µM), inactives show at the highest dose activity change, negative = inhibition, hits mostly inhibitors; 370,000 tested, 0.041% active; AID 485294, 2010;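 note: potency is the fitted concentration of half-maximal effect; 0% = no-compound wells and -100% = no-enzyme wells; nearly all actives have a fitted effect of over 25% in size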
Target sequence (P00811 whole entry, looked up): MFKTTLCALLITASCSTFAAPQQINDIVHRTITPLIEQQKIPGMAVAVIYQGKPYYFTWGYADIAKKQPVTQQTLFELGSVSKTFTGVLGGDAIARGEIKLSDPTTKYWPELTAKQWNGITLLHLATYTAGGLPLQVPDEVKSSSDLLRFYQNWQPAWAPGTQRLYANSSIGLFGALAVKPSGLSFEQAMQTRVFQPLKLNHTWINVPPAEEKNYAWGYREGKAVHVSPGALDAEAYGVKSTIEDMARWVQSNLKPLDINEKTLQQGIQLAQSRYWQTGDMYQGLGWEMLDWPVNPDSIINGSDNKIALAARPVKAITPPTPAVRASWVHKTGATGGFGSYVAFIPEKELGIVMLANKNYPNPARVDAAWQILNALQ
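AmpC (5.3 nM in the dispensed reagent) in 20 mM phosphate pH 7.0 with 0.01% (detergent screen) or 0.0001% Triton X-100 was preincubated with compounds for 15 min at room temperature. Nitrocefin was then added from an 800 uM solution, and hydrolysis was followed at 480 nm.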
HCV inh = qHTS Assay for Inhibitors of Hepatitis C Virus (HCV); 340,000 tested, 3.4% active; Potency, µM (highest dose often 41.8 µM), for the others: top-dose activity change, negative = inhibition, hits mostly inhibitors; Huh7.5.1 HCVcc-Cre infection, luciferase reporter, 44 h; AID 651820, 2012; note: potency is the fitted concentration of half-maximal effect
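Cells seeded at 1,000/well and cultured 4 h, then compounds added followed by HCVcc-Cre virus (~0.5 moi). After 44 h further culture, luciferase substrate was added, plates held 15 min at room temperature, and luminescence read for 15 sec.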
FMDV antiviral = High Throughput Screening for Foot and Mouth Disease Virus Antivirals | 410,000 tested, 1.2% active | FMDV antiviral cell-based qHTS | Potency, µM (series often up to 57.9 µM), without a hit: top-dose activity change, negative = inhibition, usual class: inhibitors | AID 1159524, 2015; calls by dose curve; tested in HEK293T cells; note: read-out not given here; potency is the fitted concentration of half-maximal effect; nearly all actives have a fitted effect of over 45% in size
AmpC no deterg = qHTS Inhibitors of AmpC Beta-Lactamase (assay without detergent). 330,000 tested, 0.52% active. AmpC nitrocefin hydrolysis, absorbance 480 nm, 0.0001% Triton. P00811. Potency, µM (titrated, usually from 57.1 µM), for the others: top-dose activity change, negative = inhibition, most hits filed as inhibitors. AID 485341, 2010;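 note: potency is the fitted concentration of half-maximal effect; plate controls were no compound for no effect and no enzyme for full effect; nearly all actives have a fitted effect of over 20% in size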
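20 mM phosphate pH 7.0 + 0.01% (detergent screen) or 0.0001% Triton X-100; 5.3 nM AmpC reagent; cpd preinc 15 min RT; nitrocefin (800 uM stock) to start; A480 q20 s × 4 min; Activity was normalised to no-enzyme and no-compound control wells.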
An asterisk follows results filed as active; ? = inconclusive; · = not tested or not shown; + = active, no number; [ ] = dose if it differs, or a comment. Unless noted, calls come from the whole dose curve; as a rule, active = well fitted curve in the direction sought with a large enough effect; inconclusive = small, poorly fitted or top-dose-only effect, or another doubt; inactive = no such curve, though single readings can be large; an effect the other way counts as inactive or inconclusive. Unless noted, % is set by controls: 0 for no effect and ±100 for the full control effect.

SMILES | HCMV inh | AmpC detergent | HCV inh | FMDV antiviral | AmpC no deterg
COc1ccc(-c2nnc(C(C)Nc3cccc(C(=O)NC4CC4)c3)o2)cc1 (stereo unspecified) | 93.1 | · | -1.0% | 4.2% | 2.9%
S=C(NCCc1ccc(Cl)cc1)NC1CC1 | -75.0* | -13.4% | 11.2% | 26.4% | -0.7%[2.29 µM]
Cc1cc(C)c(S(=O)(=O)N2CCCOC2CNC(=O)C(=O)NCCc2c[nH]c3ccccc23)c(C)c1 (stereo unspecified) | -81.9* | -0.4% | ? | ? | 5.0%
O=C1c2cccc3c(N4CCCCC4)ccc(c23)C(=O)N1c1ccccc1O | -95.6* | 5.3% | ? | -22.4% | -37.2%
Cn1c(=O)c2c(ncn2CCOc2ccc(Br)cc2)n(C)c1=O | ? | -3.3% | 10µM* | ? | 68.3%
Cc1ccc(NC(=O)N2CCN(c3ccc(Cl)c(Cl)c3)CC2)cc1 | -62.3* | -2.3% | · | ? | ·
COc1ccc(-n2cc3ccc([N+](=O)[O-])cc3n2)cc1 | -96.4* | 2.9% | ? | -34.8% | -23.7%
CC(C)CC(NC(=O)CCl)c1ccccc1 (stereo unspecified) | ? | 0.3% | 4.9% | -14.1% | -17.0%
O=C(O)C(Cc1ccnc2ccccc12)=NO | 17.5 | · | 15.6% | -17.2% | ·
CCOc1ccc(NC(=O)CN2C(=O)C(c3ccc(Cl)cc3)=NC2(C)C)cc1 | -1.1 | 21.8% | · | -28.3% | ·
Cc1cc(C)n(CC(=O)NNC(=O)c2cccc(C(F)(F)F)c2)n1 | ? | -9.5% | 7.3% | -19.4% | -6.1%
Cc1cccc(C)c1NC(=O)CN1CCN(CCCC(c2ccc(F)cc2)c2ccc(F)cc2)CC1 | 6.3 | ? | 2µM* | 0.0% | 217.8%
CC1CCN(c2ccccc2NC(=O)c2cc([N+](=O)[O-])ccc2N2CCOCC2)CC1 | -92.8* | -1.3% | ? | ? | -32.5%
CCc1cc2c(cc3c(=O)n(CCCC(=O)NCc4cccc(Cl)c4)ncn32)s1 | -31.0 | -7.1% | · | -25.7% | ·
CC(C)(CO)Nc1nc(Nc2ccccc2)nc(Nc2ccccc2)n1 | -10.5 | -5.4% | 10µM* | -23.0% | -16.2%
O=C(Nc1nc2c(s1)CCc1ccccc1-2)c1ccco1 | 112.2 | ? | 31.6µM* | -7.7% | -29.3%
CCc1nc2ccc(C(=O)Nc3cccc(NS(C)(=O)=O)c3)cn2c1N(C)Cc1nccn1C | -20.5 | · | · | -10.4% | ·
COc1cc(NC(=O)C2CC(c3cccc(Br)c3)=NO2)cc(OC)c1OC (stereo unspecified) | 15.0 | -2.6% | -21.2% | -19.5% | 110.5%
COc1ccc(N2CCN(Cc3csc(C)c3-c3ccc(C)cc3)CC2)cc1 | -68.1* | -11.5% | ? | ? | 1.0%
Cc1ccc(-c2csc3nnc(SCC(=O)Nc4nsc(-c5ccccc5)n4)n23)cc1 | ? | -1.7% | ? | ? | ·
O=C(COC(=O)c1cc(Br)ccc1O)NCCC1=CCCCC1 | 12.6 | · | · | -7.0% | ·
Cc1cc(OC(F)F)ccc1NC(=O)Nc1ccc([N+](=O)[O-])cc1 | -79.4* | 4.9% | ? | -14.9% | -33.8%
COCCCNC(=O)c1cnn(-c2ncc3c(n2)-c2ccccc2CCC3)c1C | · | · | · | 40.0% | ·
Cc1cc(C)nc(N/N=C/c2c[nH]c3ccccc23)n1 | 23.9 | 5.9% | 4.3% | 8.2% | -16.6%
C=CCc1ccc(OCC(O)CN2CCC(Cc3ccccc3)CC2)c(OC)c1 (stereo unspecified) | 30.0 | -8.4% | 6.31µM* | -18.3% | 50.6%
SMILES | HCMV inh | AmpC detergent | HCV inh | FMDV antiviral | AmpC no deterg
O=C(CNC(=O)c1ccc(S(=O)(=O)N2CCCC2)cc1)N/N=C/c1ccc(Cl)cc1 | 11.6 | 3.8% | -7.5% | -0.9% | -38.2%
COc1ccccc1CNC(=O)c1cc2sccc2n1Cc1ccc(Cl)cc1 | -15.8 | 18.6% | · | -16.4% | ·
Fc1ccc(C2c3[nH]c4ccccc4c3CCN2Cc2cccn2-c2ncccn2)cc1 (stereo unspecified) | -90.9* | 1.0% | ? | -1.2% | -7.8%
CCOc1ccc(C2=NC(c3cccs3)=Nc3ccc(C(C)C)cc3N2)cc1 | 29.5 | 0.8% | · | 56.4% | ·
CCCN(C(=O)Cn1c(C(F)(F)F)nc2ccccc21)C1CCS(=O)(=O)C1 (stereo unspecified) | -31.6 | ? | -8.4% | -12.1% | -29.1%
CCCC(=O)Nc1cc(OC)c(NC(=S)Nc2ccc(CC)cc2)cc1OC | 19.9 | · | -27.2% | -2.5% | ·
c1ccc2c(N3CCNCC3)nsc2c1 | -107.4* | 5.4% | ? | 1.9% | -18.9%
C[C@H](/C=C/[C@@]1(O)[C@H](C)C[C@H](O)CC1(C)C)O[C@@H]1O[C@H](CO)[C@@H](O)[C@H](O)[C@H]1O | 20.1 | -10.9% | ? | -19.0% | 3.5%
Cc1cc(OCC(=O)Nc2ccc(N3CCN(C(=O)c4ccco4)CC3)cc2)cc(C)c1Cl | -35.8 | -12.5% | ? | 6.31µM* | -18.4%
CCOc1ccc(NS(=O)(=O)c2cnc(Cl)c(Cl)c2)cc1 | -32.7 | -1.2% | -6.3% | -20.5% | -18.2%
CC(NC(=O)OCc1ccccc1)C(=O)Oc1cc2oc(=O)cc(-c3ccccc3)c2cc1Cl (stereo unspecified) | -93.8* | -14.6% | 25.5% | -17.9% | -22.7%
COc1ccc(NC(=O)CC2C(=O)N(c3ccc(C)cc3)C(=O)N2CCc2ccccc2)cc1 (stereo unspecified) | 2.8 | 2.7% | · | -5.8% | ·
CCOc1ccc(S(=O)(=O)NCCc2c(C)[nH]c3c(Cl)cccc23)cc1C | ? | 6.8% | · | 15.0% | ·
Cc1ccc(OCC(O)CN2CCOCC2)cc1 (stereo unspecified) | 62.9 | ? | 4.5% | 2.8% | -8.3%
Cc1cn2c(=O)cc(COC(=O)c3cccc(NC(=O)COc4ccccc4Cl)c3)nc2s1 | 45.4 | 10.0% | · | 8.91µM* | ·
COc1ccc(CNC(=O)N2CCN(c3cccc(Cl)c3)CC2)cc1OC | -0.6 | ? | ? | ? | 69.7%
COc1ccccc1CNC(=O)C(=O)NCC1OCCCN1S(=O)(=O)c1cccs1 (stereo unspecified) | 1.1 | -1.2% | 11.2% | 0.0% | -11.9%
O=C(c1ccc(Cl)c(Cl)c1)c1cc(-c2ccccn2)c(N2CCOCC2)s1 | -74.9* | 0.9% | 1.3% | -23.0% | 164.4%
S=c1[nH]cc2cnccn12 | -0.3 | · | · | ? | ·
CC(=O)C(=Cc1ccc(Cl)cc1)C(=O)c1ccccc1 | 36.0 | · | · | 28.2µM* | ·
CCSc1nnc(NC(=O)C2CCCN(S(=O)(=O)c3cnc[nH]3)C2)s1 (stereo unspecified) | -37.6 | 7.9% | -18.4% | -5.3% | 44.7µM*
Cc1nnn(C23CC4CC(CC(C4)C2)C3)n1 | 20.5 | 9.7% | 7.7% | 0.9% | ·
CCOC(=O)c1sc2nccc(N(C)C)c2c1N=CN(C)C | -22.4 | 5.3% | ? | -37.6% | -17.0%
